Assay results taken from PubChem BioAssay (EPA / NIEHS).
Values joined by “and” are separate entries in the source; they are usually repeats but may differ in a detail not shown here. Equal entries are not always repeated. Records with an inconclusive call do not appear. More than one record can exist for a structure, and the calls need not agree. Active and inactive are the calls of the source. The calls were made as follows, unless noted: active = hit-call score of the fitted dose curve at least 0.9, where 1 is the maximum; inconclusive = response in the unintended direction; inactive = score below 0.9.

Key:
[1] = read-out: Cellular tumor antigen p53 (Homo sapiens) (UniProt P04637); test: LTEA_HepaRG_TP53: Life Technologies and Expression Analysis (LTEA) Assay for Tumor Protein P53 (TP53) using HepaRG (AID 2283537; active = hit-call score of the fitted dose curve at least 0.9, where 1 is the maximum; inactive = score below 0.9); settings: mRNA level, 48 h; actives raise or lower the signal
Outline: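 Differentiated HepaRG cells in serum-free induction medium exposed 48 h in duplicate to 8 half-log concentrations, top 100 uM, 0.5% DMSO. TP53 mRNA by TaqMan qRT-PCR (Fluidigm), normalized to ACTB, GAPDH, POLR2A; fitted bidirectionally versus DMSO.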

[2] = read-out: UDP glucuronosyltransferase (UGT1A6), UGT1A6 (gene 54578); test: LTEA_HepaRG_UGT1A6: Life Technologies and Expression Analysis (LTEA) Assay for UDP glucuronosyltransferase (UGT1A6) using HepaRG (AID 2283539; active = hit-call score of the fitted dose curve at least 0.9, where 1 is the maximum; inactive = score below 0.9); settings: mRNA level, 48 h; actives raise or lower the signal
Outline: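 qRT-PCR readout of UGT1A6 mRNA (normalized to ACTB/GAPDH/POLR2A) in differentiated HepaRG cells after 48 h chemical exposure; 8 concentrations, top 100 uM, half-log steps, 0.5% DMSO. Bidirectional curve fit relative to DMSO baseline.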

[3] = read-out: X-box binding protein 1 (XBP1), XBP1 (gene 7494); test: LTEA_HepaRG_XBP1: Life Technologies and Expression Analysis (LTEA) Assay for X-box binding protein 1 (XBP1) using HepaRG (AID 2283540; active = hit-call score of the fitted dose curve at least 0.9, where 1 is the maximum; inactive = score below 0.9); settings: mRNA level, 48 h; actives raise or lower the signal
Outline: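 HepaRG, 48 h exposure, 8-pt half-log CRC top 100 uM, 0.5% DMSO vehicle, duplicates. Readout: TaqMan qRT-PCR of XBP1 mRNA, housekeeping-normalised (ACTB/GAPDH/POLR2A); bidirectional fit vs DMSO baseline.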

[4] = LTEA_HepaRG_LDH_cytotoxicity: Cytotoxicity Assessment in the Life Technologies and Expression Analysis (LTEA) Assay (AID 2283563);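 as to AC50: LDH activity released into spent culture medium as a marker of cell death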
Outline: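 HepaRG (human liver line), 48 h exposure, 8-pt half-log series from 100 uM, 0.5% DMSO vehicle, duplicates. Read-out: LDH in spent medium. Positive-direction fit vs DMSO baseline.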

[5] = TOX21_p53_BLA_p2_viability: Viability Assessment in the Tox21 HCT-116 p53 Agonism Beta-lactamase Assay, Phase 2 (AID 2283591);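 also: actives lower the ATP signal meaning cytotoxicity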
Outline: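 HCT116 p53-bla cells, 4000/well, dosed after 5 h plating (217-fold dilution of DMSO stocks) and incubated 16 h at 37C. Viability taken as cellular ATP by CellTiter-Glo luminescence after 30 min RT; signal loss marks cytotoxicity.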

[6] = target: Cellular tumor antigen p53 (Homo sapiens) (UniProt P04637); test: TOX21_p53_BLA_p2_ratio: Tox21 HCT-116 p53 Agonism Beta-lactamase Assay, Ratio, Phase 2 (AID 2283592)
Outline: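 Readout: blue/green (460/530 nm) FRET emission ratio after 2 h CCF4-AM loading at room temperature, excitation 405 nm. HCT116 p53 bla cells, 16 h compound exposure at 37C, 5% CO2; agonist direction fitted against DMSO baseline.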

[7] = target: Cellular tumor antigen p53 (Homo sapiens) (UniProt P04637); test: TOX21_p53_BLA_p3_ratio: Tox21 HCT-116 p53 Agonism Beta-lactamase Assay, Ratio, Phase 3 (AID 2283596)
Outline: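 Cells were seeded at 4000/well, rested 5 h at 37C, then dosed with DMSO compound solutions (217-fold dilution) for 16 h. CCF4-AM substrate was loaded for 2 h at room temperature, and the 460/530 nm emission ratio was fitted for gain of signal versus DMSO.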

[8] = read-out: UDP glucuronosyltransferase (UGT1A1), UGT1A1 (gene 54658); test: LTEA_HepaRG_UGT1A1: Life Technologies and Expression Analysis (LTEA) Assay for UDP glucuronosyltransferase (UGT1A1) using HepaRG (AID 2283538; active = hit-call score of the fitted dose curve at least 0.9, where 1 is the maximum; inactive = score below 0.9); settings: mRNA level, 48 h; actives raise or lower the signal
Outline: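 HepaRG, 48 h chemical exposure (top 100 uM, half-log 8-pt, 0.5% DMSO vehicle), duplicate wells; qRT-PCR (TaqMan, Fluidigm array) for UGT1A1 mRNA, housekeeping-normalized; bidirectional curve fit vs DMSO baseline.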

[9] = TOX21_p53_BLA_p3_viability: Viability Assessment in the Tox21 HCT-116 p53 Agonism Beta-lactamase Assay, Phase 3 (AID 2283593);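 also: cells exposed to compound for 16 h before reading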
Outline: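 HCT116 cells, 4000/well, dosed 5 h after plating by pin transfer (217-fold dilution from DMSO stock) and incubated 16 h at 37C, 5% CO2. Viability read as ATP luminescence with CellTiter-Glo after 30 min at room temperature.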

[10] = ATG_XTT_Cytotoxicity: Cytotoxicity Assessment in the Attagene TRANS-FACTORIAL HepG2 Assay (AID 2283584);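 as to AC50: cells exposed to compound for 24 h before reading; active means loss of viability signal versus DMSO baseline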
Outline: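 XTT readout of cell number in transfected HepG2 cells, 24 h post-dosing; DMSO serves as negative control and baseline, with activity taken as loss of viability signal.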

Measured: AC50

Cellular tumor antigen p53 (Homo sapiens), sequence (P04637 whole entry, looked up): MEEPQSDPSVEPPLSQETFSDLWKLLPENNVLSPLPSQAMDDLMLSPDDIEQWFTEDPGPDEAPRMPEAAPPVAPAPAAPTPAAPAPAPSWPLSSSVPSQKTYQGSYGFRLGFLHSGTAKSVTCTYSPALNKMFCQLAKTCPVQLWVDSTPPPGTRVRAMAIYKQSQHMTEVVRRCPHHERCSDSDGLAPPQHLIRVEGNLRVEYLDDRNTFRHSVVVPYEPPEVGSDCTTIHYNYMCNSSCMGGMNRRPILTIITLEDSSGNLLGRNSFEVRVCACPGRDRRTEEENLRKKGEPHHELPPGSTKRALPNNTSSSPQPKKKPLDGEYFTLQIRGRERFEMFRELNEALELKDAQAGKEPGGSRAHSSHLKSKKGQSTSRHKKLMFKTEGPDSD

Cc1cc(-c2ccc(N)c(C)c2)ccc1N
active: [6] 87.2 µM
inactive: [1] | [2] | [3] | [4] | [5] | [6] | [7]

Oc1ccc(Cl)cc1Cl
not listed: [3] | [10]
inactive: all other assays above

CC1=C2C[C@H]3[C@@H](CC=C4C[C@@H](O)CC[C@@]43C)[C@@H]2CC[C@]12O[C@@H]1C[C@H](C)CN[C@H]1[C@H]2C
active: [3] 25 µM
not listed: [6] | [8]
inactive: all other assays above

C=CC(N)=O
not listed: [8] | [10]
inactive: all other assays above

CCC(C)(CC)c1cc(NC(=O)c2c(OC)cccc2OC)on1
inactive: [2] | [3] | [4]

OCC(O)CO
inactive: [10] | [5] | [6] | [9] | [7]

CCCN(CCC)N=O
not listed: [3] | [8]
inactive: all other assays above

Cc1cccc([N+](=O)[O-])c1
not listed: [3] | [8]
inactive: all other assays above

O=C(O)C(F)(F)C(F)(F)C(F)(F)C(F)(F)C(F)(F)C(F)(F)C(F)(F)C(F)(F)C(F)(F)F
active: [8] 36.2 µM | [2] 38.6 µM | [4] 63.4 µM
not listed: [1] | [3]
inactive: all other assays above

CCCCCCCCCC[N+](C)(C)CCCCCCCCCC
active: [2] 50 µM | [4] 36.6 µM | [10] 18.5 µM | [5] 36.4 µM and 33.1 µM | [6] 65.1 µM and 39.6 µM | [9] 64 µM and 27.4 µM | [7] 74.3 µM and 39.7 µM
inactive: [1]

Cc1cc(O)ccc1Cl
not listed: [3] | [8]
inactive: all other assays above

CC(C)(c1ccccc1)c1ccc(O)cc1
active: [4] 76.7 µM | [5] 80.1 µM | [6] 74 µM
inactive: [1] | [2] | [10] | [5] | [6] | [9] | [7]

CCSC(=O)N(CC)C1CCCCC1
inactive: [8] | [2] | [4]

O=C(NC(=O)c1cc(F)c(F)cc1Cl)Nc1cc(F)ccc1N1CCC(C(=O)O)CC1
not listed: [3] | [8] | [10]
inactive: all other assays above

O=C(O)C(F)(F)C(F)(F)C(F)(F)C(F)(F)C(F)(F)F
inactive: [1] | [2] | [4] | [6] | [7]

Oc1ccc(C(c2ccc(O)cc2)(C(F)(F)F)C(F)(F)F)cc1
inactive: [10] | [5] | [6] | [9] | [7]
active: [1] 94.5 µM | [2] 74.5 µM | [4] 77 µM | [10] 60.9 µM and 100 µM | [5] 65.1 µM | [6] 63 µM | [9] 82.1 µM | [7] 54.2 µM

COS(=O)(=O)OC
not listed: [3] | [8] | [10]
inactive: all other assays above

Nn1cnnc1
not listed: [3] | [8]
inactive: all other assays above

CC(C)(O)C(=O)Nc1ccc([N+](=O)[O-])c(C(F)(F)F)c1
inactive: [2] | [4] | [10] | [5] | [6] | [9] | [7]
active: [1] 0.0309 µM | [6] 69.3 µM

CCOCCOC(C)=O
not listed: [3] | [8]
inactive: all other assays above

Clc1ccc(Cl)cc1
not listed: [3] | [8]
inactive: all other assays above

O=C(O)C(F)(F)C(F)(F)C(F)(F)C(F)(F)C(F)(F)C(F)(F)C(F)(F)C(F)(F)F
active: [1] 60.4 µM | [2] 82.9 µM | [4] 78.6 µM | [5] 85.3 µM | [9] 56.9 µM
inactive: [10] | [6] | [7]

CN(C)c1nc(=O)n(C2CCCCC2)c(=O)n1C
inactive: [8] | [2] | [3] | [4]

ClC(Cl)=C(c1ccc(Cl)cc1)c1ccc(Cl)cc1
inactive: [1] | [2] | [4] | [10] | [5] | [6] | [9] | [7]
active: [5] 55.6 µM | [6] 87.7 µM | [9] 58.4 µM

O=S(=O)(O)C(F)(F)C(F)(F)C(F)(F)C(F)(F)C(F)(F)C(F)(F)F
not listed: [3] | [5] | [8]
inactive: all other assays above

CC(c1ccc(O)cc1)(c1ccc(O)cc1)c1ccc(O)cc1
active: [1] 93.9 µM | [2] 75.2 µM | [4] 76.5 µM | [5] 33.4 µM | [6] 62.8 µM | [7] 78.9 µM
inactive: [10] | [9]

CC#Cc1cc(C)nc(Nc2ccccc2)n1
active: [4] 59.9 µM
inactive: [1] | [2] | [5] | [6] | [9]

CCC(C)c1cc([N+](=O)[O-])cc([N+](=O)[O-])c1O (configuration not stated)
inactive: [10] | [9] | [7]
active: [1] 1.55 µM | [2] 4.17 µM | [4] 3.73 µM | [6] 4.16 µM | [7] 0.984 µM

Cc1cccc(C)c1N
inactive: [1] | [2] | [4] | [10] | [6] | [7]

Oc1c(Cl)c(Cl)c(Cl)c(Cl)c1Cl
inactive: [10] | [5] | [9]
active: [1] 6.71 µM | [2] 6.77 µM | [4] 6.81 µM | [6] 8.58 µM and 1.98 µM | [7] 5.71 µM and 1.86 µM

C=CC(=O)NCNC(=O)C=C
not listed: [3] | [6] | [8]
inactive: all other assays above

Cc1cc2c3c(c1)C(c1ccccc1)=N[C@@H](NC(=O)c1ccncc1)C(=O)N3CC2
active: [1] 50 µM
inactive: [2] | [4] | [6]

CCNc1nc(NC(C)C)nc(SC)n1
inactive: [2] | [3] | [4]

Cc1ccccc1CO[C@@H]1C[C@@]2(C(C)C)CC[C@]1(C)O2
inactive: [2] | [4]
active: [8] 14.9 µM

CCOP(=S)(OCC)SCSC(C)(C)C
inactive: [1] | [2] | [4] | [10] | [5] | [6]

C[C@]12CCC(=O)C=C1CC[C@@H]1[C@@H]2CC[C@@]2(C)[C@H]1CC[C@]2(C)O
inactive: [1] | [10] | [5] | [6] | [9] | [7]
active: [2] 45.8 µM | [4] 74 µM | [6] 50.3 µM

Sc1ccccc1
inactive: [10]
